# Measurements taken from PubChem BioAssay (Tox21).
# Records with an inconclusive call do not appear. Where a call stands in place of a potency, no number is given. Some structures have more than one record in an assay (separate samples or runs), and their calls can disagree. Calls of active or inactive are those of the source. Unless noted, calls come from the whole dose curve; as a rule, active = well fitted curve in the direction sought with a large enough effect in the repeat runs; inconclusive = weak or mixed curves; inactive = no such curve, though single readings can be large; an effect the other way counts as inactive or inconclusive.
# Tests used:
# [1] = qHTS assay to identify small molecule antagonists of the glucocorticoid receptor (GR) signaling pathway - cell viability counter screen (AID 720693); note: nearly all actives have a fitted effect of over 55% in size
# [2] = qHTS assay for identifying genotoxic compounds that show differential cytotoxicity against isogenic chicken DT40 cell lines with known DNA damage response pathways - wild type cell line (AID 743012); note: nearly all actives have a fitted effect of over 60% in size; note: potency is the fitted concentration of half-maximal effect
# Method in brief: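 Luminescent ATP viability signal (CellTiter-Glo, 30 min RT) recorded after wild type DT40 cells were incubated with compounds for 40 h at 37 C/5% CO2.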
# [3] = qHTS assay for identifying genotoxic compounds that show differential cytotoxicity against isogenic chicken DT40 cell lines with known DNA damage response pathways - Rev3 mutant cell line (AID 743014); note: nearly all actives have a fitted effect of over 55% in size; note: potency is the fitted concentration of half-maximal effect
# [4] = qHTS assay for identifying genotoxic compounds that show differential cytotoxicity against isogenic chicken DT40 cell lines with known DNA damage response pathways - Rad54/Ku70 mutant cell line (AID 743015); note: nearly all actives have a fitted effect of over 60% in size; note: potency is the fitted concentration of half-maximal effect
# [5] = qHTS assay to identify small molecule antagonists of the androgen receptor (AR) signaling pathway - cell viability counter screen (AID 743033; note: nearly all actives have a fitted effect of over 45% in size)
# [6] = qHTS assay to identify small molecule antagonists of the androgen receptor (AR) signaling pathway using the MDA cell line - cell viability counter screen (AID 743041; note: nearly all actives have a fitted effect of over 45% in size)
# Method in brief: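 In this qHTS counter assay, fluorescence intensity after CellTiter-Fluor addition indicated viability of MDA-kb2 AR-luc cells given compounds and R1881 for 16 h at 37C.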
# [7] = qHTS assay to identify small molecule antagonists of the thyroid receptor (TR) signaling pathway - cell viability counter screen (AID 743064); note: nearly all actives have a fitted effect of over 50% in size; note: potency is the fitted concentration of half-maximal effect
# Method in brief: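 Viability of T3-stimulated (1 nM final) GH3.TRE-Luc cells is measured by CellTiter-Fluor fluorescence after 23.5 h compound exposure at 37 °C plus 30 min reagent incubation.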
# [8] = biological target: Androgen receptor (Homo sapiens) (UniProt P10275); assay: qHTS assay to identify small molecule antagonists of the androgen receptor (AR) signaling pathway (AID 743035; active = well fitted inhibition curve with a large enough effect in the signal ratio in the repeat runs, not every such curve was filed as active; the % refers to the signal ratio; note: potency is the fitted concentration of half-maximal effect)
# Method in brief: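 Quantitative HTS of the Tox21 10K library used HEK293 AR-UAS-bla cells stimulated with R1881 alongside compound for 16 h at 37C, followed by beta-lactamase FRET detection (LiveBLAzer B/G, 2 h, RT).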
# [9] = biological target: Androgen receptor (Homo sapiens) (UniProt P10275); assay: qHTS assay to identify small molecule agonists of the androgen receptor (AR) signaling pathway (AID 743036; active = well fitted activation curve with a large enough effect in the signal ratio in the repeat runs, with a control signal flat, not every such curve was filed as active; the % refers to the signal ratio)
# Method in brief: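 Screening used 2,000 AR-bla HEK293 cells per well, treated 16 h at 37C with test compounds in DMSO alongside positive and DMSO-only controls; beta-lactamase activity was then read by LiveBLAzer B/G FRET fluorescence after 2 h at room temperature.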
# [10] = biological target: Androgen receptor (Homo sapiens) (UniProt P10275); assay: qHTS assay to identify small molecule agonists of the androgen receptor (AR) signaling pathway using the MDA cell line (AID 743040; note: nearly all actives have a fitted effect of over 20% in size; note: potency is the fitted concentration of half-maximal effect)
# Method in brief: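 Cell-based luciferase reporter: MDA-kb2, MMTV promoter (AR + GR response elements). 16 h compound exposure at 37C; ONE-Glo, 30 min RT, luminescence.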
# Androgen receptor (Homo sapiens), sequence (P10275 whole entry, looked up): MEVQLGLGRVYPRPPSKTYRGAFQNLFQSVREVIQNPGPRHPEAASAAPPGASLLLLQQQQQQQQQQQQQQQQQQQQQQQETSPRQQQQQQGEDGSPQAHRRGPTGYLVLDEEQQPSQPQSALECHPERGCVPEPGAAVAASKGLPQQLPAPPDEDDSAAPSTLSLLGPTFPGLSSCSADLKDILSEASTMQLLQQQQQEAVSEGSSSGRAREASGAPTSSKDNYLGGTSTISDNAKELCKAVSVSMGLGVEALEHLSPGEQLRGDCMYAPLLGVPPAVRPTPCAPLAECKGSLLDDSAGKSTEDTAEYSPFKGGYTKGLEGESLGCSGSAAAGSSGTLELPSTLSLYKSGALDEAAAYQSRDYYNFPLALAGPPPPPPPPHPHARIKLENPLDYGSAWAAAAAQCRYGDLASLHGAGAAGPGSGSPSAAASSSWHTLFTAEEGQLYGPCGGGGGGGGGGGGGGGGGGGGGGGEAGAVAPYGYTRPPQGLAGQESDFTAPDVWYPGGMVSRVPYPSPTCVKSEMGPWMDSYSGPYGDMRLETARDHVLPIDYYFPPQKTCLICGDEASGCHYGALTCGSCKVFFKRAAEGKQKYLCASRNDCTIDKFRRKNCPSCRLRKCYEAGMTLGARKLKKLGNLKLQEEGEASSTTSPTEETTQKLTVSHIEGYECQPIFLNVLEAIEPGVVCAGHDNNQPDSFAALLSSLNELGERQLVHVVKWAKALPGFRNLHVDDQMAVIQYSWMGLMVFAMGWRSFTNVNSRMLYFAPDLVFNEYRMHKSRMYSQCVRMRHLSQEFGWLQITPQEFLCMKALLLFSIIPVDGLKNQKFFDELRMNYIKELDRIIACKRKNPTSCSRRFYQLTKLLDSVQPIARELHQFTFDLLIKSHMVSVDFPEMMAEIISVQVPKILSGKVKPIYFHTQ
SMILES,outcome [1],Potency [2],Potency [3],Potency [4],outcome [5],Potency [6],Potency [7],Potency [8],outcome [9],Potency [10]
CN(C)CCOC(c1ccc(Cl)cc1)c1ccccn1 (stereo not given),inactive,inactive,inactive,inactive,inactive,inactive,–,–,–,–
Cc1c(C)n(CCN(C)C)c2ccc(C(=O)OCCN(C)C)cc12,inactive,11.9 µM (active),7.5 µM (active),13.3 µM (active),inactive,inactive,26.6 µM (active),–,–,–
CCCCCCC(=O)OCC,inactive,inactive,inactive,inactive,inactive,inactive,–,–,–,–
NC(=O)c1ncn([C@@H]2O[C@H](CO)[C@@H](O)[C@H]2O)c1O,inactive,inactive,inactive,inactive,inactive,inactive,inactive,–,–,–
CCCCc1ccc2cccc(S(=O)(=O)O)c2c1,inactive,inactive,inactive,inactive,inactive,inactive,inactive,inactive,inactive,inactive
CCOC(=O)[C@H](CCc1ccccc1)N[C@@H](C)C(=O)N1CCC[C@H]1C(=O)O,inactive,inactive,inactive,inactive,inactive,inactive,–,–,–,–
CCOC(=O)Nc1ccc2c(c1)N(C(=O)CCN1CCOCC1)c1ccccc1S2,inactive,inactive,inactive,inactive,inactive,inactive,inactive,inactive,inactive,12.7 µM (active)
Cc1ccccc1C(=O)O,inactive,inactive,inactive,inactive,inactive,inactive,–,–,–,–
CSc1nc(NC2CC2)nc(NC(C)(C)C)n1,inactive,54.5 µM (active),54.5 µM (active),54.5 µM (active),inactive,inactive,–,–,–,–
NC(=O)c1c(Cl)cccc1Cl,inactive,inactive,inactive,inactive,inactive,inactive,inactive,–,–,–
O=S(=O)(O)c1ccccc1O,inactive,inactive,inactive,inactive,inactive,inactive,inactive,inactive,inactive,inactive
COC(=O)CCCCCCCCC(=O)OC,inactive,inactive,inactive,inactive,inactive,inactive,inactive,–,–,–
CCCC(=O)O[C@]1(C(=O)CCl)[C@@H](C)C[C@H]2[C@@H]3CCC4=CC(=O)C=C[C@]4(C)[C@@]3(F)C(=O)C[C@@]21C,inactive,6.68 µM (active),7.5 µM (active),13.3 µM (active),inactive,–,inactive,7.56 µM (active),–,0.006 µM (active)
OCC(O)[C@@H](O)[C@H](O)[C@H](O)CO[C@H]1O[C@H](CO)[C@@H](O)[C@H](O)[C@H]1O (stereo not given in full),inactive,inactive,inactive,inactive,inactive,inactive,inactive,–,–,–
COc1cc(CCC(C)=O)ccc1O,inactive,inactive,inactive,inactive,inactive,inactive,inactive,–,–,inactive
O=[N+]([O-])c1ccc(CCO)cc1,inactive,inactive,inactive,inactive,inactive,–,–,–,–,–
CN(C)N=Nc1ccccc1,inactive,inactive,inactive,inactive,inactive,inactive,inactive,–,–,–
CCCCCC[C@@H](CCC)C(=O)O,inactive,inactive,inactive,inactive,inactive,inactive,inactive,–,–,–
Nc1[nH]c(=O)ncc1F,inactive,inactive,inactive,inactive,inactive,–,–,–,–,–

SMILES,outcome [1],Potency [2],Potency [3],Potency [4],outcome [5],Potency [6],Potency [7],Potency [8],outcome [9],Potency [10]
c1ccc(SCCSc2ccccc2)cc1,inactive,inactive,inactive,inactive,inactive,inactive,inactive,inactive,inactive,inactive
Cc1ccc(N)cc1[N+](=O)[O-],inactive,inactive,inactive,inactive,inactive,inactive,inactive,inactive,inactive,inactive
NC(=O)CCCCC1CCSS1 (stereo not given),inactive,inactive,inactive,inactive,inactive,inactive,inactive,–,–,–
CCC(=O)c1cccc(Cl)c1,inactive,inactive,inactive,inactive,inactive,inactive,–,–,–,–
CC(=O)NC(Cc1ccccc1)C(=O)O (stereo not given),inactive,inactive,inactive,inactive,–,–,–,–,–,–
NS(=O)(=O)c1cc2c(cc1C(F)(F)F)NC(Cc1ccccc1)NS2(=O)=O (stereo not given),inactive,inactive,inactive,inactive,inactive,inactive,inactive,inactive,inactive,inactive
CC(=O)OC(C)(C)C,inactive,inactive,inactive,inactive,inactive,inactive,inactive,–,–,–
COc1ccc(COC=O)cc1,inactive,inactive,inactive,inactive,inactive,inactive,–,–,–,–
NCC[C@H](O)C(=O)N[C@@H]1C[C@H](N)[C@@H](O[C@H]2O[C@H](CN)[C@@H](O)[C@H](O)[C@H]2O)[C@H](O)[C@H]1O[C@H]1O[C@H](CO)[C@@H](O)[C@H](N)[C@H]1O,inactive,inactive,inactive,inactive,inactive,inactive,inactive,inactive,inactive,inactive
CC(C)N1C(=O)c2ccccc2C1=O,inactive,inactive,inactive,inactive,inactive,inactive,inactive,–,–,–
C#CC(O)C(CC)CCCC (stereo not given),inactive,inactive,inactive,inactive,inactive,inactive,inactive,inactive,inactive,inactive
C1COCCO1,inactive,inactive,inactive,inactive,inactive,inactive,inactive,inactive,inactive,inactive
COc1ccc(N=[N+]([O-])c2ccc(OC)cc2)cc1,inactive,inactive,inactive,inactive,inactive,inactive,inactive,–,–,–
CCCCCCCCCCCCI,inactive,54.7 µM (active),7.73 µM (active),27.4 µM (active),inactive,inactive,inactive,–,–,–
CCC(=O)Nc1cccc(N)c1,inactive,inactive,inactive,inactive,inactive,inactive,inactive,–,–,–
CCCOCC(C)OCC(C)O (stereo not given),inactive,inactive,inactive,inactive,inactive,–,inactive,inactive,–,inactive
CCCCCOC(=O)Nc1nc(=O)n([C@@H]2O[C@H](C)[C@@H](O)[C@H]2O)cc1F,inactive,inactive,inactive,inactive,inactive,inactive,inactive,–,–,–
COc1cc(C(=O)N2CCOCC2)cc(OC)c1OC,inactive,inactive,inactive,inactive,inactive,inactive,inactive,–,–,–
OC1OC[C@@H](O)[C@H](O)[C@H]1O (stereo not given in full),inactive,inactive,inactive,inactive,inactive,inactive,inactive,–,–,–

SMILES,outcome [1],Potency [2],Potency [3],Potency [4],outcome [5],Potency [6],Potency [7],Potency [8],outcome [9],Potency [10]
CCN(CC)C(=O)c1ccc(O)c(OC)c1,inactive,inactive,inactive,inactive,inactive,inactive,inactive,–,–,–
Nc1nc2c(ncn2CCC(CO)CO)c(=O)[nH]1,inactive,3.35 µM (active),5.96 µM (active),5.96 µM (active),inactive,–,inactive,–,–,–
CC(C)[N+](C)(C)CC(O)COc1cccc2ccccc12 (stereo not given),inactive,inactive,inactive,inactive,inactive,inactive,inactive,–,–,–
Fc1ccccc1-c1ccccc1,inactive,inactive,inactive,inactive,inactive,inactive,inactive,–,–,–
c1cc(CN2CCCCC2)cc(OCCCNc2nc3ccccc3s2)c1,inactive,13.3 µM (active),29.8 µM (active),23.7 µM (active),inactive,inactive,11.9 µM (active),–,–,–
CCCCCCCCCCCCCCCCCCOCC(O)CO (stereo not given),inactive,inactive,inactive,inactive,inactive,inactive,inactive,–,–,–
CC(C)CCCC(C)CCCC(C)CCCCC(C)CCCC(C)CCCC(C)C (stereo not given),inactive,inactive,inactive,inactive,inactive,inactive,inactive,–,–,–
CN(C)C(=O)Nc1ccccc1,inactive,inactive,inactive,inactive,inactive,inactive,inactive,–,–,–
[O-][N+](=Nc1ccccc1)c1ccccc1,inactive,inactive,inactive,26.6 µM (active) and inactive,inactive,–,inactive,–,–,–
COC(=O)c1ccc(C(=O)OC)c(C(=O)OC)c1,inactive,inactive,inactive,inactive,inactive,inactive,inactive,–,–,–
C=C[Si](OC)(OC)OC,inactive,inactive,inactive,inactive,inactive,inactive,inactive,–,–,–
C=CC(=O)OCCCCCC,inactive,inactive,inactive,inactive,inactive,inactive,inactive,–,–,–
Cc1cc(C)c(NC(=O)CN(CC(=O)O)CC(=O)O)c(C)c1Br,inactive,inactive,inactive,inactive,inactive,–,inactive,–,–,–
Nc1cc(C(Cl)=C(Cl)Cl)c(S(N)(=O)=O)cc1S(N)(=O)=O,inactive,inactive,inactive,inactive,inactive,inactive,inactive,–,–,–
C=C(C)[C@@H]1CCC2=CC(=O)C[C@@H](C)[C@]2(C)C1,inactive,inactive,inactive,inactive,inactive,inactive,inactive,–,–,–
CCCCCCCCCCCCCCC,inactive,inactive,inactive,inactive,inactive,inactive,inactive,–,–,–
C=C(C)C1CC=C(C)C(O)C1 (stereo not given),inactive,inactive,inactive,inactive,inactive,inactive,inactive,–,–,–
CCCCc1ccc(N)cc1,inactive,inactive,inactive,inactive,inactive,inactive,inactive,–,–,–
